# Rows were chosen to be rich in hits. Some 1.8% of all compounds tested hit in one or more screens of this group.
# LYPLA2 counter – LYPLA2 (human) inhibition in PME1 counter-screen; O95372; recombinant LYPLA2, FP-Rh probe fluorescence polarization; inhibition, % at 5.9 µM; 0.38% of 320,000 active;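 active means inhibition above the screen-wide mean plus 3 SD, limit set per campaign, cut at about 26% in these data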;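 further: 0% = LYPLA2 with DMSO and 100% = wells lacking LYPLA2 enzyme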
# PME-1 inh – blocks human protein phosphatase methylesterase 1; recombinant PME-1, FP-Rh probe fluorescence polarization; inhibition, % at 5.9 µM; 0.53% of 320,000 active; AID 2130;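 active means inhibition above the campaign mean of all compounds plus 3 SD, cut at about 26% in these data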;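 further: competitive labeling of PME-1 active site by serine hydrolase directed probe; 0% = PME-1 with DMSO and 100% = wells lacking PME-1 enzyme; inhibitors block probe labeling so polarization falls and inhibition rises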
# GSTO1 inh – blocks human GSTO1 in RBBP9 counter-screen; 1.1% of 300,000 active; inhibition, % at 5.96 µM; AID 1974; recombinant GSTO1, activity-based probe fluorescence polarization;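 active means inhibition above the campaign mean inhibition plus 3 SD, cut at about 35% in these data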;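 further: 0% = GSTO1-1 with DMSO and 100% = wells lacking GSTO1-1 enzyme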
# LYPLA1 inh – blocks human lysophospholipase 1, a PME1 counter-screen; AID 2174; inhibition, % at 5.9 µM; O75608; 0.16% of 320,000 active; recombinant LYPLA1, FP-Rh probe fluorescence polarization;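 active means inhibition above the mean of all tested compounds plus 3 SD, set per campaign, cut at about 14% in these data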;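 further: inhibitors block serine hydrolase probe labeling of LYPLA1 so polarization falls; 0% = enzyme with DMSO and 100% = wells lacking LYPLA1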
# PAD4 inh – blocks human protein arginine deiminase 4; Q9UM07; recombinant PAD4, RCA probe fluorescence polarization; inhibition, % at 6.36 µM; 0.41% of 330,000 active; AID 485272;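 active means percent inhibition above a cutoff equal to the mean of all tested compounds plus 3 SD, cut at about 15% in these data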;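 further: 0% = PAD4 with RCA probe and DMSO and 100% = probe without PAD4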
# Target sequence (Q9UM07 whole entry, looked up): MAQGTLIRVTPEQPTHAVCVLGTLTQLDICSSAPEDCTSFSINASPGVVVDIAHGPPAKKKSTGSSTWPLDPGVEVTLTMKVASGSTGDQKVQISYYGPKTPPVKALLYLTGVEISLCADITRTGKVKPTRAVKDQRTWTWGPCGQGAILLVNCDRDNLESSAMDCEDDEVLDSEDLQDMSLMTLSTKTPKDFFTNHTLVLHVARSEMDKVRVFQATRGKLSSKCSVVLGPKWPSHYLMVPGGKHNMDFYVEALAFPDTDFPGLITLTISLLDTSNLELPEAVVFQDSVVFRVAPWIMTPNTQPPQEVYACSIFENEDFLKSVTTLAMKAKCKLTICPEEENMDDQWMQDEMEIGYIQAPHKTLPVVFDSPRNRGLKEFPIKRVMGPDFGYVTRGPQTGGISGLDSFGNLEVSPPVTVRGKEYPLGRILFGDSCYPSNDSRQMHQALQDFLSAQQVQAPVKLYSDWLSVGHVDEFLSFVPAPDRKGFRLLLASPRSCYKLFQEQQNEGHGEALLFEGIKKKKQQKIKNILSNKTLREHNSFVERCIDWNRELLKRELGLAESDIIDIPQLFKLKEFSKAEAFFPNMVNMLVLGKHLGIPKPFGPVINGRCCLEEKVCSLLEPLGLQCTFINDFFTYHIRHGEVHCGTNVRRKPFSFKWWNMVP
# Fam108B counter – counter-screen for RBBP9 inhibitors: inhibitors of mouse Fam108B; 0.33% of 300,000 active; recombinant Fam108B, FP-Rh probe fluorescence polarization; inhibition, % at 9.51 µM;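 active means inhibition above the screen mean inhibition plus 3 SD, computed separately per campaign, cut at about 18% in these data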;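 further: inhibitors lower polarization as less probe binds the enzyme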
# GSTO1 confirm – confirmation of human GSTO1 inhibitors; 54% of 2,400 active; recombinant GSTO1, probe fluorescence polarization; shares compounds with GSTO1 inh; inhibition, % at 5.96 µM;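 active means inhibition above the primary screen's cutoff, its mean inhibition plus 3 SD, cut at about 35% in these data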;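 further: loss of polarization as inhibitors block binding of rhodamine sulfonate ester activity probe; 0% = GSTO1 with DMSO and 100% = wells lacking GSTO1 enzyme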
# GSTO1 recomb ABPP – inhibitors of recombinant human GSTO1; shares compounds with GSTO1 inh; gel ABPP SE-Rh probe fluorescence; inhibition, % at 1 µM; 30% of 130 active;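 active means inhibition of the enzyme GSTO1 above about 75%, limit read from the data; inactive means inhibition below that limit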
# * = called active by the depositor; . = no result shown.
SMILES,LYPLA2 counter,PME-1 inh,GSTO1 inh,LYPLA1 inh,PAD4 inh,Fam108B counter,GSTO1 confirm,others
N#Cc1cc([N+](=O)[O-])ccc1N1CCN(c2ccccc2O)CC1,15,5,8,1,-2,3,.,
O=C(Oc1ccc(-c2cnc3ccccc3n2)cc1)c1cc([N+](=O)[O-])ccc1Cl,4,4,-5,4,5,-1,.,
CC(=O)Nc1ccc(NC2=CC(=O)c3ccccc3C2=O)cc1,9,0,39*,3,-9,4,8,
COc1cc(/C=C2\C(=O)N(c3ccc(S(N)(=O)=O)cc3)N=C2C)ccc1OC(=O)c1ccco1,1,6,53*,4,-9,0,10,
CN(C)C(=O)c1cc(C(=O)c2ccccc2)c[nH]1,1,-2,67*,2,2,3,2,
O=[N+]([O-])c1ccc(-c2ccc(C=Nc3cccc4ccccc34)o2)cc1,3,-2,63*,0,24*,-2,5,
CCOc1cc(N2CCOCC2)c(OCC)cc1NC(=O)COC(=O)[C@@H]1CCCN1S(=O)(=O)c1ccccc1F,-2,4,80*,-1,-1,-1,80*,
CC(=O)Oc1ccc(OC(C)=O)c(S(=O)(=O)c2ccc(C)c(C)c2)c1,0,-1,47*,1,-1,-3,7,
COCCN1C=C2C(=O)C(C)(OC(=O)C3CCCC3)C(=O)C(c3ccccc3)=C2C=C1CCCC(=O)OC (stereo unspecified),-4,8,45*,-3,-6,3,26,
CCOC(=O)C1(Cc2ccccc2)C(=O)N(CCCN(C)C)c2ccccc21 (stereo unspecified),-16,-7,-3,1,7,-4,.,
CC(C)(C)C(=O)NC(c1ccccc1)c1c(O)ccc2ccccc12 (stereo unspecified),1,4,53*,1,-5,2,6,
C/C(=N\Nc1nc2ccccc2c(=O)n1O)c1ccco1,1,-1,67*,0,-4,3,25,
O/C=c1\ccc2cccc3nc(C(F)(F)F)nc1c23,-15,0,64*,-2,-15,4,76*,
COc1ccc(/C=N/NC(=O)CN(C)C(=O)OCc2ccccc2)cc1OC,3,-4,-7,-2,-1,1,.,
COc1ccccc1C(=O)Nc1ccc(S(=O)(=O)Nc2cc(C)nc(C)n2)cc1,3,-3,0,0,3,0,.,
CN(C)S(=O)(=O)c1ccc(Nc2ccc(-c3ccc4c(c3)OCCO4)nn2)cc1,-3,-61,-2,-14,1,4,.,
COc1cc(C(=O)Oc2cccc(Nc3ncnc4ccccc34)c2)cc(OC)c1OC,-24,-3,-4,-17,1,-9,.,
COc1ccc(N(CC(=O)NCCSCc2ccco2)S(=O)(=O)c2ccccc2)cc1Cl,2,1,-1,0,-1,-4,.,
Cc1[nH]c2ccc(C(=O)NCc3ccccn3)cc2c1C,0,5,3,0,-3,-1,.,
COc1ccc(/C=C2\SC(=O)N(CCNC(=O)C3=COCCO3)C2=O)cc1,-5,1,42*,-2,-1,2,9,
COC(=O)CCCC1=CC2=C(c3ccccc3)C(=O)C(C)(OC(=O)C3CCCC3)C(=O)C2=CN1CC1CC1 (stereo unspecified),1,7,49*,-4,-6,-1,8,
CCN(CC)c1ccc(NS(=O)(=O)c2ccc(OC)cc2)cc1,4,11,56*,-2,3,0,56*,
COC(=O)c1c(C)[nH]c(C(=O)CN(C)CC(=O)Nc2cccc(F)c2)c1C,6,0,.,-1,-3,.,.,
O=C([C@@H]1CCCN1C(=O)c1cccs1)N1CCN(S(=O)(=O)c2cccc(F)c2)CC1,-2,1,.,-2,-3,.,.,
O=C(O)C1CCN(C(=O)CCN2C(=O)S/C(=C\c3ccccc3)C2=O)CC1,8,-3,7,3,5,2,.,
SMILES,LYPLA2 counter,PME-1 inh,GSTO1 inh,LYPLA1 inh,PAD4 inh,Fam108B counter,GSTO1 confirm,others
O=C(O)c1ccc(N/N=C/C(Br)=C/c2ccccc2)cc1,3,4,64*,0,2,9,65*,
CC(C)C(=O)N(c1cc2sc(=O)oc2c2ccccc12)S(=O)(=O)c1cccs1,9,-1,85*,-5,11,6,43*,
CCN(C[C@H]1N[C@@](C)(C(=O)OC)[C@H]2C(=O)N(Cc3ccccc3)C(=O)[C@@H]12)S(=O)(=O)c1ccccc1,.,.,.,.,0,.,.,
O=C(COC(=O)c1ccc([N+](=O)[O-])s1)NC(=O)NCc1ccccc1,19,9,51*,3,-3,7,17,
CCCCCC(=O)Nc1ccc(C(=O)CN2C(=O)NC3(CCCCCC3)C2=O)cc1,-4,-3,6,-3,0,1,.,
Cc1c(C)c2cc(Cl)c(O)c(CN(C)C)c2oc1=O,6,0,0,4,-2,2,.,
c1ccc2c(c1)nnn1c3ccccc3nc21,2,1,6,-3,-2,-4,.,
COc1cc(/C=C2\CC/C(=C\c3cc(OC)c(O)c(OC)c3)C2=O)cc(OC)c1O,-20,-7,38*,-15,-4,-6,5,
Cc1ccc(N(C(=O)CCl)C(C(=O)NC2CCCCC2)c2cccnc2)cc1C (stereo unspecified),-1,-1,99*,0,1,1,92*,GSTO1 recomb ABPP=71
Cc1cc(O)c(Oc2cc(C)cc(O)c2O)c(O)c1,-6,3,56*,-7,-8,-1,18,
Cc1ccc(NC2=CC(=O)C(=O)c3ccccc32)cc1,3,15,77*,3,39*,12,73*,
Cc1oc2c(c1C(=O)O)C(=O)c1ccccc1C2=O,1,4,61*,0,9,3,62*,
ClCc1cc2ccccc2nc1Cl,-3,0,43*,-3,-6,0,95*,GSTO1 recomb ABPP=40
c1ccc(CSc2nnc(-c3ccco3)n2Cc2ccco2)cc1,6,4,-9,3,3,-2,.,
O=C(OC1CCc2ccccc2C1=O)c1ccccc1O (stereo unspecified),8,3,54*,-2,1,-8,48*,
CN1CCC(=C2c3ccccc3C(O)c3ccccc32)CC1 (stereo unspecified),-5,-1,-4,2,-2,3,.,
CCOC(=O)C1=C(C)Nc2ccccc2N=C1NC(=O)c1oc2ccccc2c1COC,2,-4,.,-2,-1,.,.,
[O-][n+]1ccc(C(O)c2ccccc2)cc1 (stereo unspecified),4,-2,-2,2,1,0,.,

# Screening data deposited in PubChem by The Scripps Research Institute Molecular Screening Center.
